Test results reported in PubChem BioAssay (NCI).
Compounds without any hit were thinned out: in the full panel of roughly 83,000, 20% have a hit.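 Cell lines were cultured in 96-well plates, exposed to a single compound concentration, and assessed for percent growth 48 hours later.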 Unmarked numbers belong to inactive results. Active and inactive are the calls of the source. How the source made its calls: active means growth percent below 10; inactive means the rest.

How the values were obtained:
Assay in all cases: NCI-60 one-dose screen, 48 h (100 = growth as untreated, 0 = no growth, -100 = all killed)
Settings in all cases: 10 µM unless noted
SR leukemia = tested on: SR leukemia
RPMI-8226 leukemia = tested on: RPMI-8226 leukemia
OVCAR-8 ovarian = tested on: OVCAR-8 ovarian
OVCAR-5 ovarian = tested on: OVCAR-5 ovarian
OVCAR-4 ovarian = tested on: OVCAR-4 ovarian
SK-OV-3 ovarian = tested on: SK-OV-3 ovarian
IGROV1 ovarian = tested on: IGROV1 ovarian
OVCAR-3 ovarian = tested on: OVCAR-3 ovarian
HS 578T breast = tested on: HS 578T breast
NCI/ADR-RES ovarian = tested on: NCI/ADR-RES ovarian
T-47D breast = tested on: T-47D breast
MDA-MB-435 melanoma = tested on: MDA-MB-435 melanoma
SW-620 colon = tested on: SW-620 colon
MCF7 breast = tested on: MCF7 breast
HCT-116 colon = tested on: HCT-116 colon
HCC-2998 colon = tested on: HCC-2998 colon
KM12 colon = tested on: KM12 colon
BT-549 breast = tested on: BT-549 breast

Structure (SMILES)	growth (SR leukemia)	growth (RPMI-8226 leukemia)	growth (OVCAR-8 ovarian)	growth (OVCAR-5 ovarian)	growth (OVCAR-4 ovarian)	growth (SK-OV-3 ovarian)	growth (IGROV1 ovarian)	growth (OVCAR-3 ovarian)	growth (HS 578T breast)	growth (NCI/ADR-RES ovarian)	growth (T-47D breast)	growth (MDA-MB-435 melanoma)	growth (SW-620 colon)	growth (MCF7 breast)	growth (HCT-116 colon)	growth (HCC-2998 colon)	growth (KM12 colon)	growth (BT-549 breast)
Clc1cccc(/C=N/Nc2nc(N/N=C/c3cccc(Cl)c3)nc(N3CCOCC3)n2)c1	7.7% (active)	38.8%	49.5%	95.5%	66.4%	130%	50.7%	56.3%	67.5%	61.8%	68.5%	49.3%	18.1%	43%	22.8%	59%	30.2%	–
CCOC(=O)c1c(NC(=O)c2ccc(C(F)(F)F)cc2)sc2c(CN3CCN(C)CC3)c(O)ccc12	-56.9% (active)	-42% (active)	-56.2% (active)	-52.6% (active)	-53.8% (active)	-4.72% (active)	-82.7% (active)	-68.9% (active)	-17.8% (active)	-63.2% (active)	-35% (active)	-61.5% (active)	-71.2% (active)	-79.5% (active)	-92.5% (active)	-74.9% (active)	-21.2% (active)	–
CCN(CC)S(=O)(=O)c1ccc(-c2nc(C(Cl)Cl)nc3cc(-c4ccc(F)cc4)nn23)cc1	30.8%	6.42% (active)	27.6%	51.6%	45.2%	42.7%	56.9%	16.8%	36.4%	23.5%	28%	25.6%	23.5%	19.4%	28.6%	7.38% (active)	9.84% (active)	–
CNc1sc(S(=O)(=O)NC)nc1S(=O)(=O)c1ccc(C)cc1	101%	99.2%	102%	92.2%	108%	105%	95.1%	–	103%	103%	93.5%	105%	109%	87.6%	100%	103%	103%	99.5%
COc1cc(C(=O)c2cc(C(C)=O)c3cccc(C)n23)cc(OC)c1OC	17%	51.2%	50.8%	65.8%	74.1%	46.6%	43.9%	–	44.2%	22.1%	20.3%	-30.1% (active)	26%	20.3%	16.6%	61.1%	29.8%	25.8%
CN(C)c1cccc2c(S(=O)(=O)Nc3cccc(-c4csc(NC(=O)CCCCCN5CCN(CCO)CC5)n4)c3)cccc12	-9.78% (active)	47.2%	89%	88.7%	92.4%	107%	86.1%	–	85.1%	103%	82.7%	65.6%	98.4%	35.8%	36.2%	90.3%	88.6%	87.5%
N#Cc1c(-c2ccc(F)cc2)cc(-c2c[nH]c3ccccc23)nc1-c1c[nH]c2ccccc12	89.1%	101%	100%	109%	101%	96.9%	102%	–	95.2%	103%	89.9%	107%	107%	89.3%	105%	109%	–	109%
O=C(CSc1nc2ccccc2c(=O)n1-c1ccccc1)Nc1ccc(S(=O)(=O)Nc2nccs2)cc1	65%	36.8%	89.7%	56.9%	77.5%	103%	83%	38.9%	60.3%	–	69.3%	84.1%	67.9%	57.6%	37.7%	118%	94.4%	45.2%
O=C(CSc1cc[n+](CCCCO)c2ccccc12)n1ccc2ccccc21	90.3%	103%	95.5%	102%	105%	91%	20.2%	104%	106%	105%	96.6%	107%	–	94.6%	99.6%	113%	96.9%	–
C[C@@H]1OCC2(CCN(c3cnc(C(=O)Nc4cc(F)cc5cccnc45)cn3)CC2)[C@@H]1N	2.82% (active)	55.5%	86.8%	80%	14.8%	102%	28%	18.7%	66.6%	–	37.1%	82.9%	12.5%	2.1% (active)	15.7%	84.3%	83.7%	90.1%
CN1CCN(Cc2ccc(NC(=O)c3cncc(C#Cc4cnc5ccc(OC6CCOCC6)nn45)c3)cc2C(F)(F)F)CC1	-16.2% (active)	-20.9% (active)	-58.8% (active)	-55.4% (active)	-53.7% (active)	-73.7% (active)	-43.3% (active)	–	-38.1% (active)	-37.7% (active)	-56.1% (active)	-81.6% (active)	-18.2% (active)	-67.1% (active)	-89.5% (active)	-68.5% (active)	-68.5% (active)	-82.7% (active)
O=C(CSc1nc2ccccc2c(=O)n1-c1ccc(S(=O)(=O)Nc2ccc(Cl)nn2)cc1)Nc1ccc(S(=O)(=O)Nc2ccc(Cl)nn2)cc1	87.3%	108%	103%	103%	101%	105%	107%	108%	106%	103%	98.1%	99.7%	98.4%	–	105%	120%	99.4%	–
Cc1ccc(NC2=C(Cl)C(=O)c3nc(C)ccc3C2=O)c(C)c1	10.3%	-10.4% (active)	28.3%	-1.15% (active)	-96.5% (active)	117%	-58.8% (active)	-98.6% (active)	6.94% (active)	–	-46.1% (active)	-90% (active)	-29.4% (active)	-64.4% (active)	-67.7% (active)	64.6%	44.9%	62.9%
O=[N+]([O-])c1ccc(NC(=S)NNC(=S)Nc2ccc(F)cc2)cc1	91%	85.6%	91.7%	89.9%	95.7%	116%	83.5%	–	102%	84.2%	74.1%	91%	91.5%	82%	83.7%	85.5%	80.4%	97.1%
O=C1Nc2ccccc2/C1=N\c1nnc(-c2ccccc2)o1	105%	101%	102%	106%	98.7%	82.5%	72.1%	–	90.1%	95.6%	77.9%	102%	95.3%	66.3%	103%	111%	–	105%
C#Cc1nc(/C=C/CCCCCCC(=O)NO)cs1	-39.9% (active)	-12.7% (active)	31.8%	59.3%	47.2%	88.8%	-80.3% (active)	–	80%	24.9%	51.6%	55.3%	29.3%	48%	20%	108%	74.7%	88.9%
COc1cc(/C=C2/C(=O)Nc3ccc(Cl)cc32)ccc1OCc1ccc(Cl)cc1	41.9%	100%	91.2%	96.7%	20.3%	110%	77.3%	–	94.1%	88.3%	80.5%	91.3%	59.7%	49%	47.9%	107%	100%	101%
